Measurements: PubChem BioAssay (NCI)
Compounds without any hit were thinned out: in the full panel of roughly 83,000, 20% have a hit.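 Testing used 96-well plates and a 48-hour single-concentration exposure. Example: -40 means 40% of the starting cells died.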 Active and inactive are the calls of the source. Rule for the calls: active = growth percent below 10; inactive = the rest.

Each molecule was assayed on PC-3 prostate (assay: NCI-60 one-dose screen, 48 h (100 = growth as untreated, 0 = no growth, -100 = all killed)). Details: 10 µM unless noted.

SMILES	growth
COc1ccc([C@@H]2c3[nH]c4ccccc4c3C[C@H]3C(=O)N(C4CCN(CC5CCCCC5)CC4)CC(=O)N23)c(OC)c1	49.3% (inactive)
CS(=O)(=O)c1ncc(-c2ccccc2)cn1	100% (inactive)
CCCCCc1ccc(S(=O)(=O)Nc2cc(-c3csc(NC(=O)CN4CCN(C)CC4)n3)ccc2OC)cc1	23.2% (inactive)
Cc1nc2ncc(-c3ccc4ncnc(NCc5ccccc5)c4c3)cc2[nH]1	40.8% (inactive)
O=C(CCn1c[n+](CC(=O)c2ccc(F)cc2)c2ccccc21)Nc1cccc2cccnc12	63.4% (inactive)
COc1ccc([C@@H]2[C@@H](O)C(=O)N2c2cc(OC)c(OC)c(OC)c2)cc1F	20.9% (inactive)
C=CCn1c(SCC(=O)Nc2ccc(C(=O)/C=C/c3cccc([N+](=O)[O-])c3)cc2)nnc1-c1c[nH]c2ccccc12	77.8% (inactive)
CCCCCc1ccc(S(=O)(=O)Nc2cccc(-c3csc(NC(=O)CN4CCN(C)CC4)n3)c2)cc1	67.1% (inactive)
COc1cccc(O)c1/C=C(/C)c1ccc2c(OC)cccc2[o+]1	97.5% (inactive)
O=C(c1ccc(O)cc1)[C@@H]1CN[C@@]2(C(=O)Nc3ccccc32)[C@H]1c1ccc(F)cc1	88.8% (inactive)

What follows are molecules tested on SK-MEL-5 melanoma in the same assay as above. Details: 10 µM unless noted.

SMILES	growth
C=C(C=O)[C@@H]1CC[C@]2(C)[C@H](CC=C3[C@H]4[C@@H](C)[C@H](C)CC[C@]4(C(=O)OC)CC[C@]32C)[C@@]1(C)CCC#N	-98% (active)
COc1ccc([C@@H]2c3[nH]c4ccccc4c3C[C@H]3C(=O)N(C4CCN(CC5CCCCC5)CC4)CC(=O)N23)c(OC)c1	73.3% (inactive)
c1ccc(C(c2nc3ncncc3[nH]2)N2CSc3nc4ncncc4n3C2)cc1 (stereo unspecified)	85.1% (inactive)
Cc1occc1-c1nc2s/c(=C/c3ccc(-c4cc(C(F)(F)F)ccc4Cl)o3)c(=O)n2n1	99.7% (inactive)
CS(=O)(=O)c1ncc(-c2ccccc2)cn1	93% (inactive)
CCOC(=O)c1c(N)c(C#N)cn1-c1cc(OC)c(OC)c(OC)c1	111% (inactive)
CCCCCc1ccc(S(=O)(=O)Nc2cc(-c3csc(NC(=O)CN4CCN(C)CC4)n3)ccc2OC)cc1	-93.5% (active)
Cc1nc2ncc(-c3ccc4ncnc(NCc5ccccc5)c4c3)cc2[nH]1	82.8% (inactive)
C=C(C=O)[C@@H]1CC[C@]2(COC(C)=O)CC[C@]3(C)C(CC[C@@H]4[C@@]5(C)CC[C@H](OC(C)=O)C(C)(C)[C@@H]5CC[C@]43C)[C@@H]12 (stereo partly specified)	-96.9% (active)
Cc1ccc(S(=O)(=O)N(CC[C@@H]2C[C@H]2c2cc3ccccc3o2)S(=O)(=O)c2ccc(C)cc2)cc1	96.1% (inactive)
COC(=O)c1ccc(NC2=C/C(=N/S(=O)(=O)c3ccc(C(=O)O)cc3)c3ccccc3C2=O)cc1	-35.6% (active)
O=C(CCn1c[n+](CC(=O)c2ccc(F)cc2)c2ccccc21)Nc1cccc2cccnc12	33.4% (inactive)
CC1(C)CC[C@]2(C(=O)O)CC[C@]3(C)C(=CC[C@@H]4[C@@]5(C)CC/C(=N\OCCC#N)C(C)(C)[C@@H]5CC[C@]43C)[C@@H]2C1	98.4% (inactive)
COc1ccc([C@@H]2[C@@H](O)C(=O)N2c2cc(OC)c(OC)c(OC)c2)cc1F	-34% (active)
CCOC(=O)c1c(Nc2ccccc2)nn2c(-c3ccccc3)ccnc12	78.5% (inactive)
C=CCn1c(SCC(=O)Nc2ccc(C(=O)/C=C/c3cccc([N+](=O)[O-])c3)cc2)nnc1-c1c[nH]c2ccccc12	59.5% (inactive)
Cc1ccc(NC(=O)N[C@@H](Cc2cc(F)cc(F)c2)C(=O)NC2C(=O)N3C[C@H](O)C[C@H]3C(=O)N3CCCC[C@H]3C(=O)N[C@@H](CO)C(=O)N3C[C@H](C)C[C@H]3C(=O)O[C@H]2C)c(F)c1 (stereo partly specified)	21.5% (inactive)
C#C[C@]1(O)CC[C@H]2[C@@H]3CC=C4c5sc(-c6ccc7c(c6)OCO7)nc5CC[C@]4(C)[C@H]3CC[C@@]21C	50.5% (inactive)

SMILES	growth
CCCCCc1ccc(S(=O)(=O)Nc2cccc(-c3csc(NC(=O)CN4CCN(C)CC4)n3)c2)cc1	50.8% (inactive)
CCCn1cnc2c(c1=N)C(c1ccc(F)cc1)c1sc3c(CC)cccc3c1O2 (stereo unspecified)	-12.2% (active)
O=C(NCCn1ccnc1)c1ccc(-c2nc3ccc4[nH]ncc4c3c3c2CCCC3)cc1	89.9% (inactive)
COc1cccc(O)c1/C=C(/C)c1ccc2c(OC)cccc2[o+]1	105% (inactive)
NS(=O)(=O)c1ccc(-n2cc(CN3CCCCC3)nn2)cc1	99.6% (inactive)
O=S(=O)(NCCNc1nccc(-n2cnc3ccccc32)n1)c1ccc(Cl)cc1	99.4% (inactive)
COC(=O)C1(C)CCC[C@]2(C)[C@H]3C[C@H]4C(C(C)C)=C[C@]3(CC[C@@H]12)[C@H]1[C@@H]4[C@@H](OC(=O)c2ccco2)CC[C@@H]1OC(=O)c1ccco1 (stereo partly specified)	102% (inactive)
CCCn1cnc2c(c1=N)C(c1ccc(OC)cc1)c1sc3c(C)cccc3c1O2 (stereo unspecified)	40.3% (inactive)
COc1cc(-c2nn(C(C)(C)C)cc2-c2ccnc(NCCCNS(=O)(=O)c3cccc(F)c3)n2)ccc1Cl	81.8% (inactive)
CC1(C)CC[C@]2(CN)CC[C@]3(C)C(=CC[C@@H]4[C@@]5(C)CCCNC(C)(C)[C@@H]5CC[C@]43C)[C@H]2C1	98.8% (inactive)
NC(=O)c1cccc(C#CCNC[C@H]2C[C@@H](n3ccc4c(Cl)ncnc43)[C@H](O)[C@@H]2O)c1	101% (inactive)
NC(N)=Nc1ccc(Oc2cccc(Nc3cccc(C(F)(F)F)c3)c2)cn1	31.4% (inactive)
O=C(CSc1nc2ccccc2c(=O)n1-c1ccccc1)Nc1cccc(C(=O)/C=C/c2ccccc2)c1	99.5% (inactive)
COc1ccc(/C(N)=N/C(N)=N/c2nc3ccccc3s2)cc1	72% (inactive)
Cc1cccc(/C=C/C(=O)Nc2ncc(Cc3cccc(C)c3)s2)c1	-19% (active)
COc1c(N2CC3CCCNC3C2)c(F)cc2c(=O)c(C(=O)N/N=C/c3ccc(Br)cc3)cn(C3CC3)c12 (stereo unspecified)	84% (inactive)
O=C(c1ccc(O)cc1)[C@@H]1CN[C@@]2(C(=O)Nc3ccccc32)[C@H]1c1ccc(F)cc1	101% (inactive)
Nc1nc(Nc2ccccc2SSc2ccccc2Nc2nc(N)nc(-c3ccc4ccccc4c3)n2)nc(-c2ccc3ccccc3c2)n1	92.3% (inactive)
